Results on 35 compounds are retold here after PubChem BioAssay.

Unmarked numbers belong to inactive results.

A short description of this experiment: CREB reporter modulators under forskolin, primary screen, cell-based, PC12, CRE-LacZ reporter, forskolin-stimulated (AID 1146).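 Note: PC12 cells with 6xCRE LacZ reporter stimulated by forskolin 10 µM; beta-galactosidase reporter signal reflecting CREB driven transcription.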 Conditions: luminescence, 4.5 h, higher = more signal, called active from +8 up or from −8 down.
For `CC(C)Cc1ccc(CN2CC[C@@H](NC(=O)Nc3ccccc3)C2)cc1`, the z-score was -0.269.

Regarding `CC(C)C[C@@H]1NC(=O)[C@@H]2C[C@H](C(=O)NCCCCN(C)C)[C@H](c3cccc(OCCO)c3)N2C1=O`, the z-score was 0.645.

In the case of `CC1CC/C=C\[C@H]2OC34C=CCN(C(C)C)C(=O)[C@H]3N(CCCCCCO)C(=O)[C@@H]4C2C(=O)O1` (stereo not given in full), the z-score was -0.816.

Regarding `COc1ccc(CCNC(=O)[C@@]2(Sc3ccc(C)cc3)CC(=O)N(C3Cc4ccccc4C3)[C@@H]2c2ccc(CO)cc2)cc1`, the z-score was -0.0678.

As for `COc1ccc(-c2nc(-c3ccccc3)c3c(c2C)CO[Si]3(C(C)C)C(C)C)cn1`, the z-score was 0.315.

Consider `CCCC[C@@H]1C[C@H]1[C@@H](NC(=O)c1cccs1)c1ccc(C(F)(F)F)cc1`, for which the z-score is 1.57.

For `CN1C(=O)C2C=CC(C(O)c3ccc(F)cc3)N(Nc3ccccc3)C2C1=O` (stereo not given), the z-score is 0.754.

In the case of `OCC1CC(c2ccccc2)=NO1` (stereo not given), the z-score is -0.295.

With `COC1OC[C@]2(C)[C@H]3C4=C(CN2C(=O)OC(C)(C)C)[C@H](C)C(CO)C(CO)C4CC[C@@H]13` (stereo not given in full), the z-score was 0.212.

Take `NCCCCCCNC(=O)[C@@H]1C[C@@H]2C(=O)N[C@@H](CCCCN)C(=O)N2[C@@H]1c1cccc(OCCO)c1`: the z-score is -0.119.

For `CCOC(=O)C1=C[C@@H](c2ccccc2)N(S(=O)(=O)c2ccc(C)cc2)[C@H]1c1ccccc1Cl`, the z-score is 0.343.

Take `CCOc1cc(C(O)C2C=CC3C(=O)N(c4ccccc4)C(=O)C3N2Nc2ccc(C#N)cc2)ccc1O` (stereo not given): the z-score is 0.201.

Take `CCCCCCCCCCC(O)C1C=CC2C(=O)N(C)C(=O)C2N1NC(=O)OC(C)(C)C` (stereo not given): the z-score is 0.584.

`NCCCCCNC(=O)[C@@H]1C[C@@H]2C(=O)NCC(=O)N2[C@@H]1c1cccc(OCCO)c1`: the z-score is -0.496.

Regarding `[N-]=[N+]=NCc1ccccc1[C@H]1OC(c2ccc(OCCCO)cc2)=N[C@@]1(CCS(=O)(=O)c1ccccc1)C(=O)N1CCCCC1`, the z-score was -0.709.

For `CCOC(=O)C[C@H]1[C@H](OC(=O)c2ccccc2-c2ccccc2)[C@@H](NC(=O)c2ccc(-c3ccccc3)cc2)c2cc(OCCCO)ccc2N1C(=O)c1ccc2ccccc2n1`, the z-score is 0.254.

For `CCCCCCc1nc(C2CC2)cc2c1[Si](C(C)C)(C(C)C)OC2`, the z-score was 0.997.

For the compound `O=C1C[C@@](C(=O)NCCN2CCOCC2)(c2ccc([N+](=O)[O-])cc2)[C@@H](c2ccc(CO)cc2I)N1C1CCCCC1`, the z-score was -1.11.

Regarding `COC(=O)[C@@]1(Cc2ccc(OC)cc2)[C@H]2c3cc(C(=O)N4CCCC4)n(Cc4c(-c5ccccc5)noc4C)c3C[C@H]2CN1C(=O)c1ccccc1`, the z-score was -0.531.

Turning to `CC(C)(C)N1CC=CC23O[C@@H]4C=CCCOC(=O)C4[C@H]2C(=O)N(CCO)[C@@H]3C1=O` (stereo not given in full), the z-score was -0.443.

Consider `O=C1O[C@@H](c2ccccc2)[C@@H](c2ccccc2)N2[C@@H](c3ccccc3OCCO)[C@]3(C(=O)Nc4ccc(C#CCCO)cc43)[C@@H](C(=O)N3CCCCCCC3)[C@H]12`, for which the z-score is 0.337.

With `CO[C@]12C=C(Br)[C@@H](C[C@@H]1c1cccc(C)c1)[C@@]1(CO1)C2=O`, the z-score was 5.27.

On to `O=C1C2C=CC(C(O)c3ccccc3)N(Nc3ccccc3F)C2C(=O)N1c1ccccc1` (stereo not given), for which the z-score was 0.39.

Regarding `CC[C@H]1C2=C3C(CC[C@H]4C(OCc5ccc(F)cc5C(F)(F)F)OC[C@](C)([C@@H]34)N(C(=O)OC(C)(C)C)C2)C(COC)C1COC` (stereo not given in full), the z-score was 1.01.

Regarding `Cc1ccc(S[C@]2(C(=O)O)CC(=O)N(C3Cc4ccccc4C3)[C@@H]2c2ccc(CO)cc2)cc1`, the z-score was 0.629.

On to `COc1ccc(NC(=O)O[C@H]2[C@H](OC(=O)Nc3ccccc3)[C@@H](OC(=O)Nc3ccccc3)[C@@H](OC)O[C@@H]2CO)cc1`, for which the z-score is -1.52.

On to `CCCC[C@@H]1C[C@H]1[C@@H](NC(=O)Cc1ccccc1)c1ccc(-c2ccccc2)cc1`, for which the z-score is 1.19.

For the compound `N#Cc1ccc(NN2C(C(O)c3ccc(F)cc3)C=CC3C(=O)N(c4ccccc4)C(=O)C32)cc1` (stereo not given), the z-score is 0.521.

For the compound `[N-]=[N+]=NCc1ccccc1C[C@]1(C(N)=O)N=C(c2ccc(OCCCO)cc2)O[C@H]1c1ccccc1`, the z-score was 0.0159.

With `COCCCNC(=O)[C@@]1(Cc2ccccc2N=[N+]=[N-])N=C(c2ccc(OCCCO)cc2)O[C@H]1c1ccccc1`, the z-score is -0.472.

`CN(C)CCCNC(=O)[C@@H]1c2ccccc2C(=O)N(Cc2ccccc2Cl)[C@H]1c1ccc(CO)cc1`: the z-score was -0.343.

In the case of `C=C(/C(=C/C[C@H](OC(=O)c1ccncc1)c1ccc(CO)o1)c1cc(C(=O)OC)ccc1OC)C(C)C`, the z-score is 0.953.

As to `C=CCC(OC(C)=O)[C@@H]1[C@@H](N(Cc2ccc(-c3cccc(C(F)(F)F)c3)o2)C(=O)c2ccc(-c3ccccc3)cc2)c2cc(OCCCO)ccc2N1C(=O)c1ccc2ccccc2n1` (stereo not given in full), the z-score is 0.53.

As to `CCCCN1CC=CC23O[C@@H]4/C=C\CCC(C)OC(=O)C4[C@H]2C(=O)N(C(CO)C(C)C)[C@@H]3C1=O` (stereo not given in full), the z-score is -0.651.

Take `[N-]=[N+]=Nc1ccccc1[C@H]1OC(c2ccc(OCCCO)cc2)=N[C@@]1(Cc1ccccc1)C(=O)N1CCCCC1`: the z-score is -0.585.
